Data published in PubChem BioAssay AID720541 (National Center for Advancing Translational Sciences (NCATS), 2013).
Where “and” joins values, the source holds several entries; their conditions need not be identical. Equal entries are not always repeated. The whole screen tested about 1,300 compounds, of which about 420 (32%) were called active. Another 32% or so got no clear call; they are omitted. The call rests on the fitted dose curve; in most records, active means well fitted inhibition curve with a large enough effect; inconclusive means small, poorly fitted or top-dose-only effect; inactive means no such curve, though single readings can be large or run the other way. Some of the results follow. Some compounds were tested as several samples or in several runs, with calls that do not always agree.

Target: C-terminal-binding protein 1 (Homo sapiens) (UniProt Q13363)
Assay: qHTS for Inhibitors of the Phosphatase Activity of Eya2: Carboxyl-terminal binding protein (CtBP) Counterscreen for Cherry-picked Compounds; further: nearly all actives have a fitted effect of over 65% in size
Conditions: purified protein-protein binding, AlphaScreen, 3 h; series mostly up to 46.1 µM; activity change, negative = inhibition: at the top concentration
Excerpt: The Eya protein family is an essential co-activator of the Six1 transcription factor. Six1 is a developmental gene that is abnormally re-expressed in a large percentage of breast cancers. This over-expression plays a causal role in the initiation and metastatic development of breast cancers. The Eya family of protein is also found to contain a unique HAD phosphatase domain with protein tyrosine phosphatase activity which can potentially play a role in Six1-mediated breast tumorigenesis. Recently, Eya2 is found to dephosphorylate the histone variant H2AX and direct cells towards DNA repair instead of apoptosis in the event of DNA damage.
A 1536 well format, fluorescence based qHTS assay was developed and used to target the phosphatase activity of Eya2 (AID 488837). In addition, a CtBP counterscreen was developed using the AlphaScreen technology to evaluate compound selectivity to target […]. The data herein reports the activity of the cherry-picked compounds against the CtBP AlphaScreen. Compounds that are active or have > 100 fold selectivity vs. the Eya2 activity were excluded for further characterization. Inactivity is the desired outcome for the CtBP counterscreen.
NIH Chemical Genomics Center [NCGC]
NIH Molecular Libraries Probe Centers Network [MLPCN]
Assay Submitter (PI): Rui Zhao, University of Colorado Denver
Four microliters of reagent (25 nM GST-E1A, 25 nM CtBP-6x HIS) was dispensed in a 1536 well Greiner plates. Twenty-three nanoliter of test compounds (final concentration of 2.5 nM - 46 uM) and positive control E1A peptide inhibitor (final concentration of 0.14 nM - 4.6 uM) were added to the plates using the Kalypsys pintool equipped with a 1536 pin head. The plates was then incubated at room temperature for 2 hours followed by addition of 1 uL Alpha bead donor / acceptor mix (20 ug/mL final concentration). The assay plates were incubated for additional 1 hour at room temperature and protected from light. The AlphaScreen signal was obtained using the PerkinElmer EnVision plate reader using the 680 nm excitation and 520 - 620 nm emission filters. The data was normalized to the E1A peptide inhibitor for maximum inhibition and DMSO treated wells as negative control.
On the % scale 0 is the no-effect control and ±100 the full control effect; potency means the concentration at half of the fitted maximal effect.

SMILES	Potency	activity change, negative = inhibition
CCOC(=O)c1c(NC(=O)/C=C/C(=O)O)sc(C)c1-c1ccc(Cl)cc1		-19.5% (inactive)
Cc1cc(C)n2nc(SCCOc3ccccc3F)nc2n1	12 µM (active)	
CC1=NN(c2ccccc2)C(=O)/C1=C\C=C1/N(C)c2ccccc2C1(C)C	9.53 µM (active)	
O=C(/C=C/c1ccco1)Oc1cccc2cccnc12	4.26 µM (active)	
O=S(=O)(O)c1ccc2c(N=Nc3ccc(S(=O)(=O)O)c4ccccc34)c(O)c(S(=O)(=O)O)cc2c1	9.53 µM (active)	
COc1cc(NC(=O)c2cccs2)c(OC)cc1NC(=O)Nc1ccc(F)cc1		-7.75% (inactive)
COc1ccc(C2CC(c3ccccc3OC(=O)/C=C/c3ccccc3)=NN2C(C)=O)cc1 (centres undefined)	1.69 µM (active)	
COCc1cc(O)c(O)c(O)c1-c1c(COC)cc(O)c(O)c1O		37.1% (inactive)
O=C(Nc1ccc(Nc2ccccc2)cc1)c1ccc(Cl)cc1[N+](=O)[O-]		-12.6% (inactive)
Cc1ccc(C(=O)Oc2ccc(C(=O)COC(=O)c3cnccn3)cc2)cc1		-16.4% (inactive)
CCCOc1ccc(C2C3=C(Nc4nc(N)[nH]c(=O)c42)c2ccccc2C3=O)cc1 (centres undefined)	3.79 µM (active)	
O=C(c1cccc(-n2cccc2)c1)N1CCN(S(=O)(=O)c2ccccc2)CC1		-25.9% (inactive)
CC1=CC(C)(C)Nc2ccc(OC(=O)CN3C(=O)c4ccccc4C3=O)cc21		9.89% (inactive)
CN(C)c1ccc(C=C2C=Cc3ccccc32)cc1	7.57 µM (active)	
CC(=O)Oc1ccc2nonc2c1OC(C)=O		-6.3% (inactive)
CC1=C(C(=O)N2CCOCC2)CC(CC(=O)NC(c2ccccc2)c2ccccc2)C(=O)N1Cc1ccc(C(C)(C)C)cc1 (centres undefined)		-5.98% (inactive)
CC1CCC2C(=O)N(c3ccc(C(=O)Oc4cccc5cccnc45)cc3)C(=O)C2C1 (centres undefined)	6.01 µM (active)	
Cc1ccc(S(=O)(=O)NN2C(=O)/C(=C/c3cccc(F)c3)SC2=S)cc1		-16.6% (inactive)
CCOc1cc(/C=C2/NC(=O)NC2=O)cc(Br)c1OCc1ccc(C(=O)O)cc1		-28.6% (inactive)
CN(C)C(CNC(=O)c1ccc2c(c1)S(=O)(=O)c1ccccc1C2=O)c1ccco1 (centres undefined)		-25.3% (inactive)
Cc1cccc(Nc2nnc(SCC(=O)NCC3CCCO3)s2)c1 (centres undefined)	15.1 µM (active)	
Cc1cc2nc(/N=C(\N)NC(=O)N3c4ccccc4Sc4ccccc43)nc(C)c2cc1C		-24.2% (inactive)
CC(C)C(=O)NC(c1ccc(Cl)cc1Cl)c1ccc2cccnc2c1O (centres undefined)	5.36 µM (active)	
COc1ccc2oc(C(=O)Nc3cccc(S(=O)(=O)N4CCOCC4)c3)c(C)c2c1		2.02% (inactive)
Cc1nc(C)c(-c2csc(Nc3ccc(O)c(C(=O)O)c3)n2)s1	15.1 µM (active)	

SMILES	Potency	activity change, negative = inhibition
CCCc1nc(N2CCN(C)CC2)c2sc(=S)n(-c3ccccc3)c2n1		-5.86% (inactive)
CNc1cccc2c1C(=O)c1ccccc1C2=O	2.39 µM (active)	
CC1=C(/C=C/C(C)=C/C=C/C(C)=C/C(=O)Nc2ccc(O)cc2)C(C)(C)CCC1		-22% (inactive)
Cn1nc(C(=O)Nc2nc3ccccc3[nH]2)c2ccccc2c1=O	10.7 µM (active)	
O=C(CSc1ccc2c(c1)OCCO2)Nc1ccc2c(c1)OCO2		-19.6% (inactive)
Cc1ccccc1NC(=O)CSc1ccc(-c2ccccn2)nn1	3.79 µM (active)	
CCOC(=O)NNc1nncc2ccccc12		10.1% (inactive)
CCc1cc2c(=O)[nH]c(-c3ccccn3)nc2s1	1.9 µM (active)	
O=C(CN1C(=O)/C(=C/c2ccco2)SC1=S)Nc1ccc(C(=O)O)c(O)c1	10.7 µM (active)	
CC(=O)c1ccc(NS(=O)(=O)c2cccc(C(=O)Nc3ccccc3C(=O)O)c2)cc1	15.1 µM (active)	
Cc1cc(/C=N/NC(=O)c2ccccn2)c(C)n1-c1cccc([N+](=O)[O-])c1	15.1 µM (active)	
COc1ccc(-c2cn3c(C)c(C(=O)NCc4ccc5c(c4)OCO5)sc3n2)cc1		-1.04% (inactive)
O=C(CSc1nnc2c(Cl)cc(Cl)cn12)NC1CCS(=O)(=O)C1 (centres undefined)		4.22% (inactive)
O=c1c2ccccc2c(C=Nc2cccc(S(=O)(=O)NC3=NCCCCC3)c2)c(O)n1Cc1ccccc1		-6.05% (inactive)
CCOC(=O)Cc1nnc(NC(=O)CSc2nnc3c4ccccc4n(C)c3n2)s1	15.1 µM (active)	
Cc1ccc(C(=O)Nc2cccc(-c3nc4ncccc4o3)c2)cc1		-45% (inactive)
Cc1cc(/C=C2\C=Cc3ccccc32)ccc1N(C)C	8.49 µM (active)	
CC1(C)CC(=O)C=C(c2ccc(COC(=O)c3cc(F)cc(F)c3)cc2)C1=O		-21.6% (inactive)
CN(C)c1ccc(/C=C2\c3ccccc3-c3ccc(N(C)C)cc32)cc1	5.36 µM (active)	
CN(C)c1ccc(/C=C2\C(=O)/C(=C/c3ccc(N(C)C)cc3)c3ccccc32)cc1	5.36 µM (active)	
Cc1cc(=O)n2[nH]c(Nc3cccc(Cl)c3)nc2n1		1.73% (inactive)
COc1ccc(Nc2cc3n(c(=O)n2)CCc2cc(OC)c(OC)cc2-3)c(C)c1	12 µM (active)	
C[n+]1ccc(/C=C/c2cc[n+](C)c3ccccc23)c2ccccc21	15.1 µM (active)	
O=C(O)CSc1ccc2nnc(-c3cccnc3)n2n1	inactive and 13.5 µM (active)	
O=c1c2ccccc2nnn1CSc1nnc(C2COc3ccccc3O2)n1-c1ccccc1 (centres undefined)		-10.6% (inactive)

SMILES	Potency	activity change, negative = inhibition
O=C(NC1CCCCC1)N1CCN(C2CCCCC2)CC1		9.26% (inactive)
C/C(N)=C(/C#N)C(=O)CSc1nnc(Nc2cccc(C)c2)s1		-9.35% (inactive)
COc1ccc(S(=O)(=O)N2CCC3CC2c2cc(N4CCOCC4)ccc23)cc1 (centres undefined)		53.4% (inactive)
CC1=CC(C)(C)n2c(O)c(C3=NC(=S)NC3=O)c3cc(OC(=O)c4cccc5ccccc45)cc1c32		-29.4% (inactive)
CN(C)c1ccc(/C=C2\C(Cl)=Cc3ccccc32)cc1	6.75 µM (active)	
Cc1ccc(NC(=S)N2CCc3[nH]c4ccccc4c3C2)cc1		1.7% (inactive)
O=C1C(NS(=O)(=O)c2cccs2)=C(N2CCN(Cc3ccccc3)CC2)C(=O)c2ccccc21	10.7 µM (active)	
CCOc1ccc2[nH]cc(-c3csc(N)n3)c2c1	12 µM (active)	
Cc1cccc(NC(=S)NC(=O)c2ccco2)n1	10.7 µM (active)	
O=C(NC1=C(Nc2ccc(F)cc2)C(=O)c2ccccc2C1=O)c1ccc(Cl)cc1		-23.9% (inactive)
CC1(C)Nc2cccc3c(N=Nc4ccc(N=Nc5ccccc5)c5ccccc45)ccc(c23)N1	3.38 µM (active)	
CC1CCC(=NNc2ccc(C(F)(F)F)cc2[N+](=O)[O-])CC1 (centres undefined)	8.49 µM (active)	
O=C(O)CCN1C(=O)/C(=C/c2ccc(-c3nc4ccccc4s3)o2)SC1=S	3.01 µM (active)	
CC(=O)c1ccc(OC(=O)/C=C/c2ccccc2)cc1	0.536 µM (active)	
Cc1csc(NC(=O)CSc2sc3c(O)cc(=O)[nH]c3c2C#N)n1	12 µM (active)	
COc1ccc(NC(=O)c2[nH]c(C)c(C(C)=O)c2C)cc1Cl		-22.9% (inactive)
COc1ccc(-c2c(N)cnc(C(=O)O)c2C)c(OCc2ccccc2)c1OC	12 µM (active)	
O=C(O)C1=NN(c2cc(Cl)c(S(=O)(=O)O)cc2Cl)C(=O)C1		-1.01% (inactive)
CC(=O)NC(c1ccc(Cl)cc1)c1ccc2cccnc2c1O (centres undefined)	1.9 µM (active)	
O=C(CSc1ccc2nnc(-c3ccccn3)n2n1)Nc1ccccc1	10.7 µM (active)	
Cc1cccc(S(=O)(=O)C(C#N)c2nc3ccccc3nc2N2CCOCC2)c1 (centres undefined)		-9.38% (inactive)
CN(C)CCNc1ccc2ncn3c4ccc(O)cc4c(=O)c1c23	1.9 µM (active)	
Cc1cnc2ccc(I)cc2c1/C=C/c1ccc(N(C)C)cc1	10.7 µM (active)	
Cc1cccc(C)c1Nc1c(-c2ccccn2)nc2ccccn12	7.57 µM (active)	
CCN1CCN(c2ncnc3scc(-c4ccc(C)cc4)c23)CC1		-13.6% (inactive)

SMILES	Potency	activity change, negative = inhibition
Cc1ccc(-c2csc(NC(=O)c3ccccc3F)c2C(=O)O)cc1	9.53 µM (active)	
COc1cc(N(C(C)=O)c2ccc(O)c(C(=O)O)c2)c2ncccc2c1	8.49 µM (active)	
O=C(Nc1ccc(F)cc1)c1nc[nH]c1C(=O)O	7.57 µM (active)	
O=C(Nc1cc([N+](=O)[O-])ccc1O)c1cccc(C(=O)Nc2cc([N+](=O)[O-])ccc2O)c1	6.01 µM (active)	
CCOC(=O)c1nc(Nc2ccc(Nc3ccccc3)cc2)c2ccccc2n1	13.5 µM (active)	
CC1CCCCC1NC(=O)COC(=O)c1c2c(nc3ccccc13)/C(=C\c1ccco1)CC2 (centres undefined)		-25.9% (inactive)
Cc1cc(C)c2c(/C=C/c3ccc(N(C)C)cc3)ccnc2c1	13.5 µM (active)	
NC(=O)C1CCN(c2oc(-c3cccs3)nc2S(=O)(=O)c2ccc(Br)cc2)CC1		-14.9% (inactive)
Cc1cccc(NC(=S)N(CCN2CCOCC2)Cc2cc3cc4c(cc3[nH]c2=O)OCCO4)c1		10.2% (inactive)
COc1ccc(-c2nc(N)ncc2-c2csc(C)n2)c(O)c1		-15.6% (inactive)
CN(C)c1ccc(N=c2sc3ccccc3n2C)cc1	7.57 µM (active)	
CCOc1ccc(S(=O)(=O)Nc2cc(SCC(=O)O)c(O)c3ccccc23)cc1	21.3 µM (active)	
Cc1ccc(-c2nnc(Nc3ccc4c(c3)OCO4)c3ccccc23)cc1S(N)(=O)=O		-34.7% (inactive)
CN1/C(=C\C=C2/SC(=S)NC2=O)C(C)(C)c2ccccc21	12 µM (active)	
Cn1c(=O)n(Cc2ccc(F)cc2)c(=O)c2c1nc1n2CCN1Cc1ccco1	10.7 µM (active)	
COc1ccc(N2CCN(C(=O)CCC(=O)N3CC(C)Oc4ccc(C)cc43)CC2)cc1 (centres undefined)		-26.2% (inactive)
Cc1ccccc1Nc1c(-c2ccccn2)nc2ccccn12	2.69 µM (active)	
O=C(/C=C\c1ccccc1)Oc1cccc2cccnc12	3.38 µM (active)	
Oc1c(Cl)cc(CN2CCOCC2)c2cccnc12	0.601 µM (active)	
Cc1cn2c(nc(=O)c3cccnc32)s1	12 µM (active)	
Cc1nn(C)c(Cl)c1CN1CCCC(CO)(Cc2cccc(Cl)c2)C1 (centres undefined)		2.96% (inactive)
O=C(Nc1nc2c(F)cc(F)cc2s1)c1ccc([N+](=O)[O-])o1		-19.4% (inactive)
N#Cc1c(N)n(-c2cccc(C(=O)O)c2)c2nc3ccccc3nc12	10.7 µM (active)	
OC(c1ccc(Cl)cc1)c1nccc2ccccc12 (centres undefined)		9.19% (inactive)
